CF NFkB block: cystic fibrosis NF-kB activation inhibition; inhibition, % at 5 µM; KKLEB NF-kB-GFP reporter, PAF-induced, GFP fluorescence overnight; AID 588850; 360,000 compounds, 0.86% hits;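 active means at least 50% inhibition at 5 µM, scaled per plate between neutral and stimulator controls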;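 further: PAF is a Pseudomonas aeruginosa culture filtrate used as stimulus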
PPC-1+TRAIL kill: compounds killing PPC-1 cancer cells with TRAIL present (potentiator screen, no TRAIL-free arm). PPC-1 cells + TRAIL, ATPLite viability luminescence. cell killing (% activity), % at 4 µM or 5 µM. 220,000 compounds, 0.41% hits. AID 1443;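 active means cell killing above 50% in the first pass at 4 µM, then a duplicate retest at 5 µM averaging 50% or more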
KKLEB tox: counter-screen for CF NF-kB inhibitors: cytotoxicity. activity change (cytotoxicity), % at 5 µM. AID 602141. 360,000 compounds, 0.36% hits. KKLEB CF airway cells viability, ATPlite luminescence, overnight; stronger effect = lower value; cells stimulated with P. aeruginosa culture filtrate;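 active means corrected activity change at or below -50% at 5 µM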
HIF-2a inh: blocks HIF-2a reporter activity | 786-0 RCC cells HIF-2a reporter, luciferase luminescence, overnight | AID 624352 | inhibition, % at 18.8 µM | 360,000 compounds, 0.72% hits;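 active means inhibition of the luminescence signal of 40% or more relative to plate controls, in a single-dose primary screen at 18.75 µM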
hiPSC survival: enhancers of human iPSC single-cell survival. 360,000 compounds, 0.044% hits. survival enhancement, % at 20 µM. hiPSC single-cell survival, ATPlite luminescence; 100% = ROCK inhibitor wells, 0% = DMSO. AID 602274; in the data active means survival enhancement above about 18%;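 further: cells exposed to compounds for 16 hours before the ATP read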
TRAIL sens C8: caspase-8 TRAIL sensitization; 360,000 compounds, 1% hits; NB7+C8 cells + TRAIL, ATPlite viability luminescence; inhibition (viability loss, TRAIL sensitization), % at 10 µM;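 active means compounds causing at least 50% loss of cell viability in the single-dose screen, relative to plate controls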
PPC-1 tox: kills PPC-1 cells; shares compounds with PPC-1+TRAIL kill; PPC-1 viability, ATPlite luminescence, overnight; cytotoxicity, % at 5 µM; 1,200 compounds, 50% hits; AID 1447;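 active means reconfirmed compounds whose average cytotoxicity reaches 50% or more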
Each line names hits and unclear results; the compound was inactive in the other large screens (follow-up assays come after a bar, where shown). In the library only some 2.2% were active in any assay of this set; here they are far more common.

CC1(C)CC(=O)c2sc(NC(=O)c3cccs3)nc2C1	PPC-1+TRAIL kill 76.8, TRAIL sens C8 85.2 | PPC-1 tox 76.9
O=C(CSc1nnc(-c2csc3c2CCCC3)o1)Nc1ccccc1	PPC-1+TRAIL kill 58, TRAIL sens C8 77 | PPC-1 tox 56
CC(C)[C@@H](CO)NC(=O)c1ccc2c3n(nc2c1)-c1ccccc1CO3	PPC-1+TRAIL kill 71.5, TRAIL sens C8 71.1 | PPC-1 tox 68.9
O=C(CN(C1CCCCC1)S(=O)(=O)c1ccc(F)cc1)NCC1CCCO1 (centres undefined)	CF NFkB block 90.8, KKLEB tox -94.6, TRAIL sens C8 94.5 (no result: PPC-1+TRAIL kill)
CN1/C(=C\C(=O)c2cccnc2)Sc2ccccc21	none
COc1ccc2c(c1)-c1c(sn(-c3ccc(OC)c(OC)c3)c1=S)C(C)(C)N2	none
Oc1ccccc1-c1nc2cnccn2c1Nc1ccc2c(c1)OCCO2	none | PPC-1 tox inactive
O=C(c1ccc2c(Cl)c3c(nc2c1)CCCC3)N1CCN(c2ccc(F)cc2)CC1	none
O=C(CNS(=O)(=O)c1ccc(F)cc1)N1CCCCCC1	none

High-throughput results (PubChem)
